These results are taken from PubChem BioAssay (NCATS).

Records with an inconclusive call do not appear. Activity calls are given as the source filed them. The call rests on the fitted dose curve; in most records, active means well fitted inhibition curve with a large enough effect; inconclusive means small, poorly fitted or top-dose-only effect; inactive means flat fitted curve, though single readings scatter.
On the % scale 0 is the no-effect control and ±100 the full control effect.

The test system of the assay is MCC-26. The assay can be described thus: qHTS assay to identify novel small-molecules to repurpose for Merkel cell carcinoma treatment (AID 1296009). Further: nearly all actives have a fitted effect of over 60% in size. The settings on record: MCC and control cell lines, CellTiter-Glo viability, 72 h; series mostly up to 46 µM; activity change, negative = cytotoxicity: at the top concentration. The text has this:
MCC is a rare and aggressive neuroendocrine skin cancer with limited treatment options. Approximately 80% of MCCs have the Merkel cell polyomavirus (MCPyV) DNA integrated into the host genome (virus-positive: VP-MCC) and viral oncogenes drive oncogenesis. The remaining MCCs are virus-negative (VN-MCC) and are caused by UV mutagenesis. To identify novel treatments for VP-MCC and/or VN-MCC we screened three VP-MCC cell lines (WAGA, MKL-1, MKL-2), three VN-MCC cell lines (MCC-13, MCC-26, UISO), and four immortalized, non-transformed control cell lines (HaCaT, HEK293T, CRL7250, NIH-3T3) against ~2,400 compounds in the NCGC Pharmaceutical Collection (NPC) and ~1,900 compounds in the Mechanism Interrogation PlatE (MiPE). Using cell viability as a readout (CellTiter-Glo assay) we found both overlapping and distinct drugs that can be repurposed for the treatment of VP-MCC and VN-MCC.
A high-throughput screen was conducted in 1536-well white flat bottom plates (Corning) on a Kalypsys robotic system. Cell lines WAGA, MKL-1, MKL-2, MCC-13, MCC-26, UISO, HaCaT, HEK293T, CRL7250, and NIH-3T3 were screened against 2 small molecule annotated drug libraries NPC and MIPE in dose response (8 and 11 pt. respectively) measuring cell viability after 72 hours of incubation. […] A 1,536 pintool (Kalypsys) was used to transfer 23 nL of compound in DMSO to the 1,536-well assay plates. After 72 hr incubation at 37 degree celsius, 2.5 uL of CellTiter-Glo (Promega) was dispensed into each well using a BiorapTR. Plates were incubated at room temperature for 10 min, transferred to a ViewLux (PerkinElmer) and the luminescence was recorded using an exposure time of 2 seconds. Relative luminescence units (RLUs) were normalized to in-plate controls (no cells as a positive (cytotoxicity) control, DMSO as negative control) and the normalized data was processed using NCATS in-house software.
In general terms: Quantitative high-throughput screening tests each substance at several concentrations.
For the molecule `CCOC(=O)N1CCC(=C2c3ccc(Cl)cc3CCc3cccnc32)CC1`, the “activity change, negative = cytotoxicity” value is -20.1% (inactive).

Consider `NS(=O)(=O)c1cc2c(cc1Cl)NC=NS2(=O)=O`, for which the Potency result is “inactive”.

Turning to `COc1ccccc1[C@H](c1cccc2ccccc12)[C@@](C)(C#N)C(=O)N1CCC(c2cccc(C(F)(F)F)c2)CC1`, the “activity change, negative = cytotoxicity” value was -11.3% (inactive).

Turning to `COc1ccc(CCN2CCN(CCCc3ccccc3)CC2)cc1OC`, the “activity change, negative = cytotoxicity” value was -7.24% (inactive).

On to `CC(C)(N)C(=O)N[C@H](COCc1ccccc1)C(=O)N1CCC2(CC1)CN(S(C)(=O)=O)c1ccccc12`, for which the “activity change, negative = cytotoxicity” value is -11.4% (inactive).

As for `CC(C)(C)OC(=O)CN(Cc1ccc(Cl)cc1)Cc1ccc([N+](=O)[O-])s1`, the “activity change, negative = cytotoxicity” value is -0.649% (inactive).

For the molecule `CCOc1cc(C=C2C(=O)N(c3ccccc3)N=C2C)cc(Cl)c1OCC(=O)OC`, the “activity change, negative = cytotoxicity” value is -15% (inactive).

Turning to `CN(C)c1ccc(Nc2nc(N)n(C(=O)c3c(F)cccc3F)n2)cc1`, the “activity change, negative = cytotoxicity” value is -17.4% (inactive).

For `Nc1nccc(-c2ccc3noc(-c4ccc(Cl)cc4)c3c2)n1`, the “activity change, negative = cytotoxicity” value was -4.94% (inactive).

For the molecule `CC(C)OC(=O)C1=CN(C(=O)c2ccc(F)c(F)c2)CC(C)(C)c2c1[nH]c1ccccc21`, the “activity change, negative = cytotoxicity” value is -19.9% (inactive).

For the molecule `Cc1cnc(Nc2ccc(OCCN3CCCC3)cc2)nc1Nc1cccc(S(=O)(=O)NC(C)(C)C)c1`, the “activity change, negative = cytotoxicity” value was -6.44% (inactive).

In the case of `Cn1cc(-c2ccc3nnc(C(F)(F)c4ccc5ncccc5c4)n3n2)cn1`, the “activity change, negative = cytotoxicity” value was 1.56% (inactive).

Turning to `CC(C)(C)NCC(O)c1ccc(O)c(CO)c1` (stereo not given), the Potency result is “inactive”.

Regarding `O=c1n(CCCN2CCN(c3cccc(Cl)c3)CC2)nc2ccccn12`, the Potency entry was “inactive”.

On to `CCOC(=O)N[C@@H]1CC[C@@H]2[C@@H](C1)C[C@H]1C(=O)O[C@H](C)[C@H]1[C@@H]2C=Cc1ccc(-c2cccc(F)c2)cn1`, for which the “activity change, negative = cytotoxicity” value is -18.1% (inactive).

Consider `O=C(c1cc(Cc2n[nH]c(=O)c3ccccc23)ccc1F)N1CCN(C(=O)C2CC2)CC1`, for which the “activity change, negative = cytotoxicity” value was -6.27% (inactive).

Take `c1ccc([C@H]2CN3CCSC3=N2)cc1`: the Potency result was “inactive”.

As to `Cc1cc(C=c2sc3nc4ccccc4n3c2=O)c(C)n1-c1ccccc1`, the “activity change, negative = cytotoxicity” value is 1.23% (inactive).

For the molecule `NCCCC(N)(C(=O)O)C(F)F` (stereo not given), the Potency entry is “inactive”.

Turning to `COc1ccc(-c2oc3cc(OC)ccc3c2C(=O)c2ccc(C#N)cc2)cc1`, the “activity change, negative = cytotoxicity” value was -4.01% (inactive).

In the case of `C#Cc1cccc(Nc2ncnc3cc(OCCOC)c(OCCOC)cc23)c1`, the Potency entry was “inactive”.

In the case of `CN[C@@H](C)C(=O)N[C@H]1CCCC[C@H]2CC[C@@H](C(=O)N[C@@H](c3ccccc3)c3cn(CCCCc4ccc(CCCCn5cc([C@@H](NC(=O)[C@@H]6CC[C@@H]7CCCC[C@H](NC(=O)[C@H](C)NC)C(=O)N76)c6ccccc6)nn5)cc4)nn3)N2C1=O`, the “activity change, negative = cytotoxicity” value was -19.7% (inactive).

Consider `OCCn1cc(-c2cnc3nnn(Cc4ccc5ncccc5c4)c3n2)cn1`, for which the “activity change, negative = cytotoxicity” value was 3.99% (inactive).

Regarding `COc1cc(Oc2ccnc3cc(OC)c(OC)cc23)ccc1NC(=O)NC(C)c1nccs1` (stereo not given), the “activity change, negative = cytotoxicity” value is -12.2% (inactive).

Regarding `Cc1cc(Nc2nc(N[C@@H](C)c3ncc(F)cn3)ncc2Cl)n[nH]1`, the “activity change, negative = cytotoxicity” value was -6.26% (inactive).

Turning to `CC(C)C[C@H](NC(=O)[C@@H](O)[C@H](N)Cc1ccccc1)C(=O)O`, the “activity change, negative = cytotoxicity” value was -4.86% (inactive).

In the case of `CCCCCCCc1ccc(CCc2cccc(O)c2C(=O)O)cc1`, the “activity change, negative = cytotoxicity” value is -8.48% (inactive).

`CN(C(=O)c1ccc(F)cc1C(F)(F)F)C1CCN(c2nnc(-c3ccnn3C)c3ccccc23)CC1`: the “activity change, negative = cytotoxicity” value was -6.63% (inactive).

For the molecule `CCC(C)N(C)C(=O)c1cc2ccccc2c(-c2ccccc2Cl)n1` (stereo not given), the “activity change, negative = cytotoxicity” value was 3.44% (inactive).

For the molecule `O=c1[nH]c(-c2ccc(C(F)(F)F)cc2)nc2c1CSCC2`, the “activity change, negative = cytotoxicity” value was -4.97% (inactive).

Consider `Cc1cnc(NC(=O)C2=C(O)c3ccccc3S(=O)(=O)N2C)s1`, for which the Potency entry is “inactive”.

Regarding `Cc1c(C)c2c(c(C)c1O)CCC(C)(COc1ccc(CC3SC(=O)NC3=O)cc1)O2` (stereo not given), the Potency result is “inactive”.

In the case of `CC(=O)Oc1ccccc1C(=O)O`, the Potency result was “inactive”.

Regarding `OCCC#Cc1nc(-c2ccc(F)cc2)c(-c2ccncc2)n1CCCc1ccccc1`, the “activity change, negative = cytotoxicity” value was -1.74% (inactive).

On to `Cc1cc(-c2ccc(CC(=O)Nc3ccc(-c4cccnc4)cc3)cc2)ccn1`, for which the “activity change, negative = cytotoxicity” value was -18.3% (inactive).

On to `Cn1c(=O)c(F)c(Nc2ccc(I)cc2F)c2c(=O)n(C[C@@H](O)CO)cnc21`, for which the “activity change, negative = cytotoxicity” value was -17.7% (inactive).

Turning to `COc1cc2c(cc1OC)CN(CCc1ccc(NC(=O)c3cccc4c(=O)c5cccc(OC)c5[nH]c34)cc1)CC2`, the “activity change, negative = cytotoxicity” value is -15.3% (inactive).

With `Cc1cc(SCc2sc(-c3ccc(C(F)(F)F)cc3)nc2C)ccc1OCC(=O)O`, the “activity change, negative = cytotoxicity” value is 0.838% (inactive).

On to `NCCc1ccc(O)c(O)c1`, for which the “activity change, negative = cytotoxicity” value was -1.26% (inactive).

On to `Clc1ccc(Nc2nnc(Cc3ccncc3)c3ccccc23)cc1`, for which the Potency entry is “inactive”.
